# Among all 2,700 compounds or so, about 160 (5.9%) showed an effect of 50% or more. What follows is part of a selection rich in strong results, with near analogues and random picks from the rest.
# Target: Nonstructural protein 3 (Zika virus) (UniProt A0A024AXB9)
# [1] = PRVABC59, Concentration 50.0 uM, Number of replicates 1.0
# [2] = PRVABC59, Concentration 15.0 uM, Number of replicates 1.0
# Sequence of Nonstructural protein 3 (Zika virus) (A0A024AXB9 as listed by the source): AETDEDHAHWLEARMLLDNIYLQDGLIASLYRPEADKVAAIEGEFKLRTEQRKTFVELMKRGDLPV
structure (smiles),measurement,setting,value
C[C@@H](c1ccccc1)N(Cc1ccncc1)C(=O)C1CCN(c2ccc(C=O)cc2)CC1,inhibition,[1],21.5%
O=C(Nc1ccc(Cl)c(Cl)c1)c1cc(Cl)ccc1NS(=O)(=O)c1ccc(Oc2ccccc2Cl)cc1,inhibition,[2],37.7%
O=C(Nc1ccc(I)cc1F)c1cc(Cl)ccc1NS(=O)(=O)c1ccc(Oc2ccccc2Cl)cc1,inhibition,[2],67.5%
O=C(Nc1ccc(Br)nc1)c1cc(Cl)ccc1NS(=O)(=O)c1ccc(Oc2ccccc2Cl)cc1,inhibition,[2],35.2%
O=C(Nc1cccc(N2CCOCC2)c1)c1cc(Cl)ccc1NS(=O)(=O)c1ccc(Oc2ccccc2Cl)cc1,inhibition,[2],66.3%
O=C(Nc1ccc(N2CCOCC2=O)cc1)c1cc(Cl)ccc1NS(=O)(=O)c1ccc(Oc2ccccc2Cl)cc1,inhibition,[2],48.5%
O=C(Nc1cc(Cl)c(F)cc1F)c1cc(Cl)ccc1NS(=O)(=O)c1ccc(Oc2ccccc2Cl)cc1,inhibition,[2],26.5%
O=C(c1cc(Cl)ccc1NS(=O)(=O)c1ccc(Oc2ccccc2Cl)cc1)N1CCN(CCc2ccncc2)CC1,inhibition,[2],6.55%
Cc1cc(I)ccc1NC(=O)c1cc(Cl)ccc1NS(=O)(=O)c1ccc(Oc2ccccc2Cl)cc1,inhibition,[2],20.7%
O=C(Nc1ccc2scnc2c1)c1cc(Cl)ccc1NS(=O)(=O)c1ccc(Oc2ccccc2Cl)cc1,inhibition,[2],71.2%
O=C(c1cc(Cl)ccc1NS(=O)(=O)c1ccc(Oc2ccccc2Cl)cc1)N1CCN(CCc2ccccc2)CC1,inhibition,[2],53.5%
O=C(c1cc(Cl)ccc1NS(=O)(=O)c1ccc(Oc2ccccc2Cl)cc1)N1CCCN(CCCc2ccccc2)CC1,inhibition,[2],11.4%
C[C@H](NC(=O)c1cc(Cl)ccc1NS(=O)(=O)c1ccc(Oc2ccccc2Cl)cc1)c1ccc(N2CCOCC2)cc1,inhibition,[2],18.7%
O=C(c1cc(Cl)ccc1NS(=O)(=O)c1ccc(Oc2ccccc2Cl)cc1)N1CCC(N2CCCC2=O)CC1,inhibition,[2],-2.59%
Cn1ccc(CN2CC[C@H](c3c[nH]c4ccccc34)C2)cc1=O,inhibition,"PRVABC59, Concentration 49.5 uM, Number of replicates 2.0, Standard deviation 0.9869168424646743 %",2.74%
same,inhibition,"PRVABC59, Concentration 99.01 uM, Number of replicates 2.0, Standard deviation 1.3893738957347146 %",5.37%
same,inhibition,"PRVABC59, Concentration 198.0 uM, Number of replicates 2.0, Standard deviation 1.456023236095902 %",9.72%
O=C(c1cc(Cl)ccc1NS(=O)(=O)c1ccc(Oc2ccccc2Cl)cc1)N1CCN(Cc2cc(F)ccc2F)CC1,inhibition,[2],17.7%
COc1cc(CNC(=O)c2cc(Cl)ccc2NS(=O)(=O)c2ccc(Oc3ccccc3Cl)cc2)cc(OC)c1OC,inhibition,[2],19.3%
O=Cc1ccc(N2CCC(C(=O)Nc3cccc(Br)c3)CC2)cc1,inhibition,[1],23.9%
O=C(NCc1noc(-c2cccs2)n1)c1cc(Cl)ccc1NS(=O)(=O)c1ccc(Oc2ccccc2Cl)cc1,inhibition,[2],51.9%
O=C(Nc1cccnc1Br)c1cc(Cl)ccc1NS(=O)(=O)c1ccc(Oc2ccccc2Cl)cc1,inhibition,[2],23%
O=C(Nc1cc(F)c(Br)c(F)c1)c1cc(Cl)ccc1NS(=O)(=O)c1ccc(Oc2ccccc2Cl)cc1,inhibition,[2],23.4%
O=C(Nc1ccccc1Oc1ccccc1)c1cc(Cl)ccc1NS(=O)(=O)c1ccc(Oc2ccccc2Cl)cc1,inhibition,[2],54.2%
O=C(NCc1noc(-c2ccco2)n1)c1cc(Cl)ccc1NS(=O)(=O)c1ccc(Oc2ccccc2Cl)cc1,inhibition,[2],48.1%
O=C(Nc1ccc(-c2ccccn2)cc1)c1cc(Cl)ccc1NS(=O)(=O)c1ccc(Oc2ccccc2Cl)cc1,inhibition,[2],58.7%
O=C(Nc1ccccc1-c1ccccc1)c1cc(Cl)ccc1NS(=O)(=O)c1ccc(Oc2ccccc2Cl)cc1,inhibition,[2],36.2%
O=C(Nc1cc(Cl)c(F)c(Cl)c1)c1cc(Cl)ccc1NS(=O)(=O)c1ccc(Oc2ccccc2Cl)cc1,inhibition,[2],24.3%
O=C(Nc1cc(Cl)c(O)c(Cl)c1)c1cc(Cl)ccc1NS(=O)(=O)c1ccc(Oc2ccccc2Cl)cc1,inhibition,[2],84.9%
O=C(NCc1ccc(-c2cccs2)cc1)c1cc(Cl)ccc1NS(=O)(=O)c1ccc(Oc2ccccc2Cl)cc1,inhibition,[2],28.5%
O=C(Nc1ccc(-c2ccccc2)cc1)c1cc(Cl)ccc1NS(=O)(=O)c1ccc(Oc2ccccc2Cl)cc1,inhibition,[2],26.5%
O=C(Nc1ccccc1I)c1cc(Cl)ccc1NS(=O)(=O)c1ccc(Oc2ccccc2Cl)cc1,inhibition,[2],26.7%
